In PMC4336329 (PLoS ONE, 2015):
About 14,000 (4.5%) of roughly 310,000 compounds showed an effect of 50% or more. Effects have a minus sign here. Many of the other results were omitted from the sample, so strong results are more common in it than they were.

What follows are compounds tested against human ether-à-go-go-related gene (hERG) potassium channel (human, UniProt Q12809) (assay: primary screen, population patch clamp on CHO cells stably expressing hERG; higher = less effect of the substance).
human ether-à-go-go-related gene (hERG) potassium channel, sequence (Q12809 whole entry, looked up): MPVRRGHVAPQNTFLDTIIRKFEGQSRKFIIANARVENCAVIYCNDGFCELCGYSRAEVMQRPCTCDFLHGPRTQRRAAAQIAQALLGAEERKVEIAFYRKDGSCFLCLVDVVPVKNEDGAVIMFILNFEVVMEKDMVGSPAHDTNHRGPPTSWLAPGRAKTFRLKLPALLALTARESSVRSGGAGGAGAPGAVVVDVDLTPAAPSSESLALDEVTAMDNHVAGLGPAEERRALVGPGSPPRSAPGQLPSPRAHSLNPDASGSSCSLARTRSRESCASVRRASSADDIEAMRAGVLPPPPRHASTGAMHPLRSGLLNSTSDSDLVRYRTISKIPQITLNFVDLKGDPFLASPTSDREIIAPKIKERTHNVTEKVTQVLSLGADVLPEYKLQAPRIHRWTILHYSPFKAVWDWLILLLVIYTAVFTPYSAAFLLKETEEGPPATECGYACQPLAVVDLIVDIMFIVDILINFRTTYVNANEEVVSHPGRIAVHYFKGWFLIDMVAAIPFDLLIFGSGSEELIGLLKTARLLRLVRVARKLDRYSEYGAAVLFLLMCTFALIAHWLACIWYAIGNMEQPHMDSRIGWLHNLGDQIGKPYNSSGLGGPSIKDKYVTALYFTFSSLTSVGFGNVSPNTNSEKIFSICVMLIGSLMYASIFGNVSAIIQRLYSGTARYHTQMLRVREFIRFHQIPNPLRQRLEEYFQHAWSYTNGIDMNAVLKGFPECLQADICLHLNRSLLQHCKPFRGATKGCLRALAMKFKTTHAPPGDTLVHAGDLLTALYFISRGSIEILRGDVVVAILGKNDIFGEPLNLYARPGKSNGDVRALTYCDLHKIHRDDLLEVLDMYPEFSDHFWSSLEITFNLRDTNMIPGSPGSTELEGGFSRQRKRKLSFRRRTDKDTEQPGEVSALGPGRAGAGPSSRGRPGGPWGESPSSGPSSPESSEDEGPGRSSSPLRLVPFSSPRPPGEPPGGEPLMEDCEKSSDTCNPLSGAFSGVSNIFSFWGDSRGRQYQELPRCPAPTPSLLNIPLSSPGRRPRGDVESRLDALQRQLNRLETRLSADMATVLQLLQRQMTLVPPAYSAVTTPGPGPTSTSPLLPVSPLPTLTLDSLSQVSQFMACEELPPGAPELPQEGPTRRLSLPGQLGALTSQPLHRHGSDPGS
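Further: peak tail current of the secondary pulse compared with the same well before compound.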

Compound	hERG current change (%, negative = inhibition) at 10uM [%]
CCn1cc(CN2CCCC(CO)(Cc3ccc(F)cc3)C2)c2ccccc21 (centres unmarked)	-32
CCc1noc(C)c1C(=O)Nc1cccc(S(=O)(=O)N2CCCCCC2)c1	-56
O=C(NCCCc1ccccc1)C1CCN(c2nnc(-n3cccc3)s2)CC1	-27
Cc1sc(NC(=O)/C=C/c2ccc3c(c2)OCO3)nc1-c1ccccc1	8.5
COCc1c(C#N)c(NCCc2ccc(F)cc2)nc(C)c1[N+](=O)[O-]	1.39
CCNS(=O)(=O)c1ccc(CCC(=O)NCc2ccncc2)cc1	2.58
CC1CN(CC(=O)NCc2ccc(F)cc2)CC(C)O1 (centres unmarked)	7.79
CN(C)CC/C=C1/c2cc(F)ccc2Sc2ccc(Cl)cc21.Cl	-34.5
O=c1c(Cc2ccc(Cl)cc2)c(O)ccn1Cc1cccs1	4.04
Cc1c(C(=O)OCC(C)(C)CN(C)C)oc2ccccc12.Cl	-52
CCOc1ccc2oc(C(=O)NC(C)(C)CC)c(C)c2c1	-3
Cc1csc(C(C#N)C(=O)c2ccc(S(=O)(=O)N3CCCC3)cc2)n1 (centres unmarked)	5.45
CC(NC(=O)CN1CCN(CC(=O)Nc2ccccc2Cl)CC1)c1ccc(Br)cc1 (centres unmarked)	-75.1
CNc1nnc(-c2ccncc2)s1	-0.587
COc1cccc(-c2nn(-c3ccccc3)cc2CN(C)Cc2c(C)nc3ccccn23)c1	-59.9
O=C(CCc1nc(-c2ccc(Cl)cc2)no1)NCc1ccccc1CN1CCOCC1	-65.5
O=C(C1CCN(S(=O)(=O)c2ccc(F)cc2)CC1)N1CCOCC1	15.3
O=C(CN(Cc1ccccc1)S(=O)(=O)c1ccc(Br)cc1)NCC1CCCO1 (centres unmarked)	-77.2
O=C(CN1CCOCC1)Nc1cccc(C(=O)Nc2cccc(C(F)(F)F)c2)c1	-40.1
Cc1ccc2c(c1)C1CN(C)CCC1N2S(=O)(=O)c1cccc(F)c1 (centres unmarked)	-11.5
CCn1c(=O)cc(OCC(=O)Nc2ccccc2C#N)c2ccccc21	6.06
COc1ccccc1CCNCc1ccc(OC)c(OC)c1OC.O=C(O)C(=O)O	15.5
O=C(c1cccc(F)c1)N1CCN(c2ccc([N+](=O)[O-])c(N3CCCCC3)c2)CC1	-6.87
c1ccc(-c2nnc(SCc3nc4ccccc4[nH]3)n2Cc2ccco2)cc1	-22.4
CCN(CC)CCNCc1cc(Br)ccc1OCC(=O)NCc1ccccc1.Cl	-83.2
Cc1cc(N2CCN(C3CCCCC3)CC2)n2nc(C)nc2n1	-57.7
Cc1ccc(Cl)cc1NC(=O)C1CCCN1S(=O)(=O)c1ccc(-c2ccc(=O)[nH]n2)s1 (centres unmarked)	-65.4

Compound	hERG current change (%, negative = inhibition) at 10uM [%]
CCOc1ccccc1NC(=O)NCc1ccc2c(c1)OCO2	22.4
COCCNC(=O)CSc1nc2ccc(N3CCOCC3)cc2c(=O)n1Cc1ccc(OC)cc1	-22.4
CCCC(=O)N1CCN(c2ccc(NC(=O)c3cccs3)cc2)CC1	-18.2
CCCC(=O)N1CCN(c2ccc(NC(=O)c3cccs3)cc2Cl)CC1	-66.8
COc1cc(NC(=O)Nc2ccccc2OC)c(OC)cc1NC(=O)CN1CCCCC1	1.04
COc1ccc(CN2C(=O)COc3ccccc32)cc1	12
O=C(O)C(=O)O.OCCNCCCCOc1ccc(OCc2ccccc2)cc1	-32.1
Cc1cc(NC(=O)CSc2ncnc3c2cnn3-c2ccccc2)no1	-10.8
CN1CCN(C(=O)c2cnn(-c3ccccc3)c2NC(=O)c2ccc(Br)cc2)CC1	-81.4
COc1cccc(CCNC(=O)CC2C(=O)NCCN2CC(C)(C)C)c1 (centres unmarked)	15.8
Cc1cc(C)nc(/N=C(\N)Nc2cccc([N+](=O)[O-])c2)n1	-28.7
CC(C)[NH+]1CCC2(CC1)C(C#N)=C(N)NC([S-])=C2C#N	-4.59
c1ccc2c3c([nH]c2c1)C(C1CCCCC1)N(Cc1ncc[nH]1)CC3 (centres unmarked)	-39.5
CCOC(CNC(=O)c1ccc2nc(N3CCC(C)CC3)sc2c1)OCC	10.6
O=C(NCC1CCCO1)C1CCN(C2CCN(C(=O)CC3CCCC3)CC2)CC1 (centres unmarked)	-10
O=S(=O)(Nc1ccc(N2CCOCC2)cc1)c1cc(Cl)ccc1Cl	4.1
Cc1ccc(CN=C(N)Nc2nc(C)cc(C)n2)cc1.Cl	-76.1
Cc1ccc(-c2nc(N)n(S(C)(=O)=O)n2)cc1	7.05
Oc1ccc(O)c(/C(=N/Nc2ccccc2)c2ccccc2)c1	11
COc1cc(CNC2CCCC2)cc(Cl)c1OCc1ccccc1F.Cl	-1.44
O=C(Cn1cc2c(n1)CCCCC2)N1CCCCC1	2.46
CCn1cnc2sc(C(=O)Oc3cccc(C)c3)c(C)c2c1=O	19.9
COc1ccc(C2C(C#N)=C(C)NC3=C2C(=O)CC(C)(C)C3)c(OC)c1 (centres unmarked)	-6.3
CC(C)CC(=O)Nc1ccccc1N1CCN(C(=O)c2ccccc2)CC1	-17.7
N#Cc1ccccc1S(=O)(=O)N1CCN(CC(=O)NC(=O)NC2CCCCC2)CC1	-31.6
Cc1ccc(OCCNC(=O)CNC(=O)c2ccccc2Cl)cc1	-3.58
